Screening data: PubChem BioAssay, National Center for Advancing Translational Sciences (NCATS)
FBPA Giardia inh – qHTS Assay for Inhibitors of Fructose-1,6-bisphosphate Aldolase from Giardia Lamblia. purified Giardia FBPA. Potency, µM (highest dose often 59.6 µM), usual class: inhibitors. A8B2U2. 0.71% of 290,000 active; further: nearly all actives have a fitted effect of over 55% in size
Target sequence (A8B2U2 whole entry, looked up): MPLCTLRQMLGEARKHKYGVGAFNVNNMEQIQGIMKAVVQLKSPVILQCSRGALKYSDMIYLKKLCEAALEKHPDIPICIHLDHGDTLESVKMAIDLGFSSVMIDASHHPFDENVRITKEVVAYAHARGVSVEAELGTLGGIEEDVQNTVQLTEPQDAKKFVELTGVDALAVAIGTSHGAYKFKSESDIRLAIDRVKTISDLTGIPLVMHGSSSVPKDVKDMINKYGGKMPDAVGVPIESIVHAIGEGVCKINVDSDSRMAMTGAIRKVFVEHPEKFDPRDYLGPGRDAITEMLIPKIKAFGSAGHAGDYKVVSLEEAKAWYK
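40 nM FBPA preincubated 10 min at RT with compound (up to 57.5 uM final), then substrate plus GAPDH/TPI/NAD/arsenate coupling and diaphorase/resazurin added. Fluorescence read after 20 min at RT, 525/598 nm.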
FMDV inh – High Throughput Screening for Foot and Mouth Disease Virus Antivirals | FMDV antiviral cell-based qHTS | Potency, µM (doses to about 57.9 µM), hits mostly inhibitors | 1.2% of 410,000 active | AID 1159524, 2015; calls by dose curve; tested in HEK293T cells; further: read-out not given here; nearly all actives have a fitted effect of over 45% in size
Sm TGR inh – qHTS Assay for the Inhibitors of Schistosoma Mansoni Peroxiredoxins; 3% of 360,000 active; purified TGR, DTNB reduction, TNB absorbance 405 nm; Potency, µM (doses to about 114 µM), usual class: inhibitors; further: nearly all actives have a fitted effect of over 60% in size
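TGR 20 nM + NADPH 100 uM (dispensed conc.), cpd preinc 15 min RT; start with NADPH (500 uM addition) then DTNB (15 mM addition). Kinetic TNB absorbance, 405 nm filter. Four-parameter Hill fit across titration.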
TbPYK inhibitor – qHTS of Trypanosoma Brucei Inhibitors; TbPYK enzyme, Kinase-Glo Plus ATP luminescence, 45 min; Potency, µM (highest dose often 76.8 µM), actives largely listed as inhibitors; 0.12% of 410,000 active; AID 624173, 2012; further: nearly all actives have a fitted effect of over 50% in size
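Glycolytic pyruvate kinase of T. brucei was incubated with substrate, test compound and 130 uM ADP for 45 minutes at room temperature. Luminescent Kinase-Glo Plus signal was measured after 10 minutes.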
RE007 growth inh – qHTS Assay for Inhibitors of the HIV-1 protein Vpr | Potency, µM (top dose mostly 92.2 µM), usual class: inhibitors | S. pombe RE007 Vpr strain, BacTiter-Glo ATP luminescence, 24 h | AID 651644, 2012 | 0.21% of 360,000 active; active means well fitted falling curve with a large enough effect; inconclusive means small, poorly fitted or top-dose-only effect; inactive means no such curve, though single readings can be large or run the other way; further: nearly all actives have a fitted effect of over 50% in size
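Fission yeast RE007 carrying one integrated HIV-1 vpr copy, seeded at OD 0.01 in PMG+AL medium with 23 nL pinned compound. Grown 24 h at 30 degrees; viability read by BacTiter-Glo luminescence after 5 min.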
HCMV antiviral – qHTS Assay for inhibitors of the human cytomegalovirus (HCMV); HFF cells, HCMV-luciferase reporter, 72 h; active compounds read low; activity change, negative = inhibition, % at 57.5 µM; 4.5% of 410,000 active; AID 1259415, 2018; in the data active means activity change below about -60%; inconclusive means no clear call, values can overlap the other calls; inactive means above about -39%
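After 16 h attachment at 37C, HFF cells received test compound and HCMV-luciferase (1 PFU/cell); reporter luminescence read 72 h later, data normalized against buffer-only and known inhibitor Salinomycin.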
Large screens that a line does not name were inactive. This is a sample that favours compounds with a hit; in the whole collection about 7.7% have one here. Unless noted, the call rests on the fitted dose curve; in most records, active means well fitted curve in the direction sought with a large enough effect; inconclusive means small, poorly fitted or top-dose-only effect, or another doubt; inactive means no such curve, though single readings can be large; an effect the other way counts as inactive or inconclusive.

CCOC(=O)c1c(NC(=O)CSc2nnc(Cc3ccccc3)o2)sc(C(C)=O)c1C	FMDV inh inconclusive
O=c1c(-c2ccccc2)nc2cnc(N3CCOCC3)nc2n1-c1ccccc1	none (no result: Sm TGR inh, RE007 growth inh, HCMV antiviral)
O=c1n(-c2ccccc2)c(=O)n2n1CC[C@H]1/C(=N\OCc3ccccc3)[C@H]3O[C@@H]3[C@@H](O)[C@@H]12	none (no result: FMDV inh, Sm TGR inh, TbPYK inhibitor, RE007 growth inh, HCMV antiviral)
CC(C)(C)NC[C@H](O)COc1cccc2c1C[C@@H](O)[C@@H](O)C2	none (no result: FMDV inh, Sm TGR inh, RE007 growth inh, HCMV antiviral)
Cc1cccc(-n2ncc3c(NCc4ccco4)ncnc32)c1	Sm TGR inh 45µM
O=[N+]([O-])c1ccc(Cl)c(S(=O)(=O)/N=C(/c2ccccc2)N2CCOCC2)c1	HCMV antiviral -104.7
COCCCNC(=O)c1cnn(-c2ccccc2Cl)c1C1CCN(C(=O)OC(C)(C)C)CC1	HCMV antiviral active (no result: FBPA Giardia inh, RE007 growth inh)
CCn1cc(C(=O)O)c(=O)c2cc(F)c(N/N=C/c3ccccc3[N+](=O)[O-])cc21	FMDV inh 20µM, HCMV antiviral -71
CC(=O)Nc1cccc(NC(=O)c2ccc(COc3ccccc3)cc2)c1	none
CCN1C(=O)C2(C(C#N)=C(N)Oc3n[nH]c(-c4ccccc4)c32)c2ccccc21 (configuration not stated)	none
CC1CCCN(c2cccc3c2S(=O)(=O)N([C@H](C)c2ccccc2)C[C@@H](COCc2ccccc2)O3)C1 (some centres not stated)	HCMV antiviral -82.0 (no result: FBPA Giardia inh, FMDV inh, Sm TGR inh, TbPYK inhibitor, RE007 growth inh)
CC(=O)N1CCCc2cc(S(=O)(=O)N3CCCC(C(=O)Nc4ccc(C)c(F)c4)C3)ccc21 (configuration not stated)	FMDV inh inconclusive (no result: FBPA Giardia inh, RE007 growth inh)
CN1CC(C(=O)c2cccc(C(F)(F)F)c2)C(c2ccc(Cl)cc2)C1 (configuration not stated)	FMDV inh inconclusive, HCMV antiviral -72
CC1CN(C(=S)Nc2ccc(F)cc2F)CC(C)O1 (configuration not stated)	none
Cc1ccc(-c2nc3c(c(=O)c4ccccc4n3C)c(=O)n2Cc2ccco2)cc1	FMDV inh inconclusive, Sm TGR inh 32µM
Cc1ccccc1CN1CCN(CC(=O)NCc2ccco2)C1=O	Sm TGR inh 40µM
COCc1cc(=O)[nH]c(Nc2nc(C)c3ccccc3n2)n1	HCMV antiviral -102
CN1C2=NCCN2C(=O)c2cc(Cl)ccc21	none
CCOC(=O)c1cccn1C1C(=O)N(Cc2ccc(OC)cc2)c2ccccc21 (configuration not stated)	none (no result: FBPA Giardia inh, FMDV inh, Sm TGR inh, TbPYK inhibitor, RE007 growth inh)
CCn1c(Oc2ccccc2C)nc2c1c(=O)n(C)c(=O)n2C	HCMV antiviral -74
COCCOC(=O)/C(=C\c1cc(C(C)(C)C)c(O)c(C(C)(C)C)c1)C(C)=O	FMDV inh inconclusive, Sm TGR inh 40µM
O=C(c1ccccc1)c1ccc(C(=O)N2CCN(c3ccccc3O)CC2)cc1	FMDV inh inconclusive, HCMV antiviral -65 (no result: FBPA Giardia inh, Sm TGR inh)
COCCNC(C)(CCCCC(=O)O)c1nnnn1-c1c(C)cccc1Cl (configuration not stated)	none (no result: FBPA Giardia inh, FMDV inh, Sm TGR inh, TbPYK inhibitor, RE007 growth inh)
COc1cc(/C=C/[N+](=O)[O-])ccc1OC(=O)c1cccnc1	FMDV inh inconclusive, Sm TGR inh 1.8µM, TbPYK inhibitor inconclusive, RE007 growth inh 8.9µM
Cc1ccc(-n2nc3c(=O)n(C(C)C(=O)NCc4ccccc4C)nc(C)c3c2C)cc1 (configuration not stated)	FMDV inh inconclusive (no result: FBPA Giardia inh, RE007 growth inh)
CCOc1ccc(CCNC(=O)c2cnc3sc(N4CCCC4)nn3c2=O)cc1	FMDV inh 28µM (no result: FBPA Giardia inh, RE007 growth inh)
CC1=C(c2ccc(C)c(C)c2)S(=O)(=O)N=C1N1CCC(C(=O)N2CCCCC2)CC1	none (no result: FBPA Giardia inh, RE007 growth inh)
COc1ccc(C2CC(=O)CCN2S(=O)(=O)c2ccc(F)cc2)cc1 (configuration not stated)	none (no result: FBPA Giardia inh, FMDV inh, Sm TGR inh, TbPYK inhibitor, RE007 growth inh)
CCOC(=O)c1sc(NC(=O)CSc2nnc(Cc3ccccc3)o2)c(C#N)c1C	FMDV inh 32µM (no result: HCMV antiviral)
COc1ccc(OCCSc2nc(C)nc3ccccc23)cc1	FMDV inh inconclusive, HCMV antiviral -65
c1ccc(-n2ncc3c(NCCN4CCCCC4)ncnc32)cc1	Sm TGR inh 50µM
